PubChem BioAssay (NCATS)
“And” between values parts separate entries of the source, which are not always exact repeats. Equal entries are not always repeated. Results filed as inconclusive are left out. The source made the active and inactive calls. Unless noted, the call rests on the fitted dose curve; in most records, active means well fitted curve in either direction with a large enough effect (not every such curve was filed as active); inconclusive means small, poorly fitted or top-dose-only effect, or another doubt; inactive means flat fitted curve, though single readings scatter.

Columns and labels:
[1] = AP1 Signaling Pathway (AID 357); conditions: ME-180 AP-1-bla reporter, EGF-induced, beta-lactamase ratio, 5 h; at 7.69 µM (top of the series) unless noted;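 further: ME-180 reporter cells stimulated with EGF at its EC50 level; on the % scale 0 is the no-effect control and ±100 the full control effect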
Summary of the method: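 Read-out was the 460nm/530nm emission ratio (excitation 405nm) after CCF4 loading for 2.5 hours at room temperature. Cells carried an AP-1-driven beta-lactamase reporter, were stimulated with EC50 EGF plus compound for 5 hours, and AC50 values came from titrations.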

[2] = Stat Signaling Pathway (AID 446); conditions: ME-180 (cervical carcinoma) SIE beta-lactamase reporter, IL-6 stimulated, 5 h; at 7.69 µM (top of the series) unless noted;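 further: ME-180 cervical cancer cells given 40 pM IL-6 alongside compound; SIE-controlled beta-lactamase reporter measured as 460/530 nm FRET emission ratio; on the % scale 0 is the no-effect control and ±100 the full control effect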
Summary of the method: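 Normalization used AC90 stimulation (300 pM IL-6) and AC90 inhibition (125 nM pan-JAK inhibitor at 40 pM IL-6). The underlying signal is SIE-driven beta-lactamase in ME-180 cells after 5 h IL-6 exposure with compound.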

[3] = molecular target: Glucocorticoid receptor (Homo sapiens) (UniProt P04150); assay: GR-GFP Redistribution (AID 450;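 active means compounds whose dose series gives a full or clear partial fitted curve of increased nuclear translocation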; further: potency means the concentration at half of the fitted maximal effect); conditions: U2OS GR-GFP nuclear translocation, laser cytometry, 2 h
Sequence of Glucocorticoid receptor (Homo sapiens) (P04150 whole entry, looked up, the tested form may be a part): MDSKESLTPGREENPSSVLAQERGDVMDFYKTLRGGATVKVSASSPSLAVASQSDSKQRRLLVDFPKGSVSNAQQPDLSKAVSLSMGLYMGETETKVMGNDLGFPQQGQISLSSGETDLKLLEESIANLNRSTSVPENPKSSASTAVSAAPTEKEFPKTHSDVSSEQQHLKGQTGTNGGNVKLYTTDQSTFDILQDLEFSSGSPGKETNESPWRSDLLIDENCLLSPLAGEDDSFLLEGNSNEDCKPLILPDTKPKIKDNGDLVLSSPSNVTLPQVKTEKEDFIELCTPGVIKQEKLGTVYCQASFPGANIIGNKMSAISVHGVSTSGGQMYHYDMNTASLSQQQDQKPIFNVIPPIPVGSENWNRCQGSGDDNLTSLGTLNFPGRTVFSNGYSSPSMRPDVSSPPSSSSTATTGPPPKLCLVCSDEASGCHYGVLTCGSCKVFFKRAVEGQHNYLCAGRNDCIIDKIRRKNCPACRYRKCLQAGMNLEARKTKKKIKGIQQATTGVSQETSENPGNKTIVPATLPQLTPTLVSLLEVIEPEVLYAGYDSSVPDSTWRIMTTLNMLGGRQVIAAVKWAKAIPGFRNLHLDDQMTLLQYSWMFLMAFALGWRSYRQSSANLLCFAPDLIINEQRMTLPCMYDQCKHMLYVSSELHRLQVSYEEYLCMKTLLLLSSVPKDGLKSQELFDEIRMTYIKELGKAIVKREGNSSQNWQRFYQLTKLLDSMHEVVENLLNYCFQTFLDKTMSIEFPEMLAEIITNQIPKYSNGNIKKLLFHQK

[4] = molecular target: Glucocorticoid receptor (Homo sapiens) (UniProt P04150); assay: GR-EFC Redistribution (AID 451; calls by dose curve; further: potency means the concentration at half of the fitted maximal effect); conditions: CHO-K1 GR-EFC translocation, beta-gal luminescence, 2 h
Summary of the method: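 Translocation of GR-ED fusion to nuclear EA restores b-gal, read by luminescence after 1 h room-temperature detection. Engineered CHO-K1 biosensor cells, 1,000/well, exposed 2 h at 37 C to titrations up to 46 uM final.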

[5] = molecular target: Mitogen-activated protein kinase 10 (Mus musculus) (UniProt Q61831); assay: JNK3 AlphaScreen Assay (AID 530);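 further: kinase came from lysate of stimulated human HepG2 cells; signal reports phosphorylation of biotinylated GST-cJun 1-79 at Ser73 with 10 µM ATP; on the % scale 0 is the no-effect control and ±100 the full control effect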
Summary of the method: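 qHTS titrations with 15 min compound pre-incubation before adding ATP (10 uM final). Read-out: AlphaScreen of Ser73-phosphorylated biotin-GST-cJun using HepG2 lysate JNK3 activated by IL-1β and TNFα.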

[6] = molecular target: 3',5'-cyclic-AMP phosphodiesterase 4B (Homo sapiens) (UniProt Q07343); assay: qHTS Assay for Inhibitors of PDE-IV (AID 607; active means well fitted activation curve with a large enough effect in the main read-out, with a control signal flat, not every such curve was filed as active; further: % of control where 0% means no effect)
Sequence of 3',5'-cyclic-AMP phosphodiesterase 4B (Homo sapiens) (Q07343 whole entry, looked up): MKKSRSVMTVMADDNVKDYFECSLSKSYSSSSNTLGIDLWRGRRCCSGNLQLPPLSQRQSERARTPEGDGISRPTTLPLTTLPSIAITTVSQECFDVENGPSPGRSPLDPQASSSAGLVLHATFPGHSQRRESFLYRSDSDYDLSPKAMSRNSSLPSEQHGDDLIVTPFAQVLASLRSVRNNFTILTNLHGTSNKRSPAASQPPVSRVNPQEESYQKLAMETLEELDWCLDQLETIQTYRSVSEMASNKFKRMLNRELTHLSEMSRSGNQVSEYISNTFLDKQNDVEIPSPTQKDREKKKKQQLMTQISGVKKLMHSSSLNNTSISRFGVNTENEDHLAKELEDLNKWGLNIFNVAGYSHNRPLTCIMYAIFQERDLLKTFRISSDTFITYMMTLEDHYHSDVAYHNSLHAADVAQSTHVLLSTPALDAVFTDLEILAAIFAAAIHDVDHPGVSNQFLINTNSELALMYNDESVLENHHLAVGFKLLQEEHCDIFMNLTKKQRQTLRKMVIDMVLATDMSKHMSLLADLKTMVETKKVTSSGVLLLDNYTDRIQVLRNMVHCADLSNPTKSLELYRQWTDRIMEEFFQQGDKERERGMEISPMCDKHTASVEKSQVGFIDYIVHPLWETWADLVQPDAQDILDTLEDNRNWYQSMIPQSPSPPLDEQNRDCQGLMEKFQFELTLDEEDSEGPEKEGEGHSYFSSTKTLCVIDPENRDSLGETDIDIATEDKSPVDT
Summary of the method: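 HEK293 ACTOne cells with CNG channel (1000/well), endogenous PDE4; membrane potential dye, compounds up to 22.9 uM final. Fluorescence Ex 535/Em 590; RO 20-1724 (100 uM final) as reference.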

[7] = molecular target: Guanine nucleotide-binding protein G(i) subunit alpha-1 (Homo sapiens) (UniProt P63096); assay: qHTS Assay for Inhibitors of RGS12 GoLoco Motif Activity (Green Fluorophore) (AID 879; active means well fitted curve in the direction sought with a large enough effect; an effect the other way counts as inactive or inconclusive;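 further: 0% = labeled peptide with Gαi1 and full inhibition = labeled peptide alone without protein; negative values mean loss of peptide binding seen as reduced polarization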)
Sequence of Guanine nucleotide-binding protein G(i) subunit alpha-1 (Homo sapiens) (P63096 whole entry, looked up): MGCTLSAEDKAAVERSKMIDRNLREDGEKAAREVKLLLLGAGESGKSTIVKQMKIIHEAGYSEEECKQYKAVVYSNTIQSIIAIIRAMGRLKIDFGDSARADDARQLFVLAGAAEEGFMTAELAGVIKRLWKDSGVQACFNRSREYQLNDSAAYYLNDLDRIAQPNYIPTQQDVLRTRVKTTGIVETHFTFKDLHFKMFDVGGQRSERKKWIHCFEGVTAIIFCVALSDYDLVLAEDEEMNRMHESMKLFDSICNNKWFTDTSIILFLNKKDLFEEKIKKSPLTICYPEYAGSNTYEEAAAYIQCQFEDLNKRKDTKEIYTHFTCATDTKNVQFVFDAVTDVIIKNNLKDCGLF
Summary of the method: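 A drop in FITC polarization marked displacement of the FITC-tagged RGS12 GoLoco peptide (10 nM) from Gαi1 (50 nM). Compounds were incubated 10 min at room temperature in Tris pH 7.5 buffer containing 150 mM NaCl, 0.1 mM GDP and 0.05% NP40; unlabeled peptide titration served as control.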

[8] = molecular target: Pyruvate kinase (Leishmania mexicana) (UniProt Q27686); assay: qHTS Validation Assay for Inhibitors of Leishmania Mexicana Pyruvate Kinase (AID 945; active means well fitted curve in the direction sought with a large enough effect; an effect the other way counts as inactive or inconclusive;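 further: 0% = DMSO only neutral control wells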)
Sequence of Pyruvate kinase (Leishmania mexicana) (Q27686 2-499 E452W): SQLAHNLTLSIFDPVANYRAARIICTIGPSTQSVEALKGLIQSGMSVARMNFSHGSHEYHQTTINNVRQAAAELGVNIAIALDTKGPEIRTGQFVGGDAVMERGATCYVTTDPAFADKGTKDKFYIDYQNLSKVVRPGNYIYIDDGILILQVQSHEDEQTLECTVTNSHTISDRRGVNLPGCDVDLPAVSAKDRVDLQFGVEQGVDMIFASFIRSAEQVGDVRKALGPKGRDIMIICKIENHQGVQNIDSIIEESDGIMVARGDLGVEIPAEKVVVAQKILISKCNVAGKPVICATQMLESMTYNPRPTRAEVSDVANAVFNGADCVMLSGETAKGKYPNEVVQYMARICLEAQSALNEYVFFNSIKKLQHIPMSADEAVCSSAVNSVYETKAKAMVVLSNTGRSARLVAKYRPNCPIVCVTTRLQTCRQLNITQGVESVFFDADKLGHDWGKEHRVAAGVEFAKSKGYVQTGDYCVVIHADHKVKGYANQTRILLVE
Summary of the method: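 Luminescent ATP detection (PKLight) after a 1 h room-temperature reaction of 0.2 nM LmPYK E451W mutant with 0.5 mM PEP and 0.1 mM ADP at pH 7.2. Activity is normalized to DMSO-only control wells.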

[9] = molecular target: Pyruvate kinase PKM (Homo sapiens) (UniProt P14618); assay: qHTS Assay for Activators of Human Muscle Pyruvate Kinase (AID 954; active means well fitted curve in the direction sought with a large enough effect, not every such curve was filed as active;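 further: 0% = uninhibited enzyme and -100% = no enzyme or full thiadiazolimine inhibition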)
Sequence of Pyruvate kinase PKM (Homo sapiens) (P14618 whole entry, looked up): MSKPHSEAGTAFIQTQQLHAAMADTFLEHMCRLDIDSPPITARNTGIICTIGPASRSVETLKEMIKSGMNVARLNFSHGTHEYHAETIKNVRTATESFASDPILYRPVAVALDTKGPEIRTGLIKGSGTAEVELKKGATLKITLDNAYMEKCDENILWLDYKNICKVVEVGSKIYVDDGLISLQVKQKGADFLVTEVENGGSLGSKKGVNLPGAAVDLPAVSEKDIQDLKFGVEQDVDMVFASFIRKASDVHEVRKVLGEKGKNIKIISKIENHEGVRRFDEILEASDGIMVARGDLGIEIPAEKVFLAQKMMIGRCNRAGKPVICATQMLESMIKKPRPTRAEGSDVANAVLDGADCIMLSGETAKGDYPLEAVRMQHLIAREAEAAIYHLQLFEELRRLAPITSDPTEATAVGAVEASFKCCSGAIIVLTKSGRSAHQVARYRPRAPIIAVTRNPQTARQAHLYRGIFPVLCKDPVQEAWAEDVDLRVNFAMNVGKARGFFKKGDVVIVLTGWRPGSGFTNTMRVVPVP
Summary of the method: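 Compound pinned into substrate mix (0.5 mM PEP, 0.1 mM ADP), then 0.1 nM PKM2 added; 1 h, RT. Stop/detection luciferase reagent added, luminescence read. Normalized to no-inhibition and no-enzyme or reference-inhibitor controls.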

[10] = molecular target: Alpha-galactosidase A (Homo sapiens) (UniProt P06280); assay: Counterscreen for Glucocerebrosidase Inhibitors: qHTS Assay for Human alpha-Galactosidase at pH 4.5 (AID 992; active means well fitted curve in the direction sought with a large enough effect; an effect the other way counts as inactive or inconclusive; further: 0% is about no effect)
Sequence of Alpha-galactosidase A (Homo sapiens) (P06280 whole entry, looked up): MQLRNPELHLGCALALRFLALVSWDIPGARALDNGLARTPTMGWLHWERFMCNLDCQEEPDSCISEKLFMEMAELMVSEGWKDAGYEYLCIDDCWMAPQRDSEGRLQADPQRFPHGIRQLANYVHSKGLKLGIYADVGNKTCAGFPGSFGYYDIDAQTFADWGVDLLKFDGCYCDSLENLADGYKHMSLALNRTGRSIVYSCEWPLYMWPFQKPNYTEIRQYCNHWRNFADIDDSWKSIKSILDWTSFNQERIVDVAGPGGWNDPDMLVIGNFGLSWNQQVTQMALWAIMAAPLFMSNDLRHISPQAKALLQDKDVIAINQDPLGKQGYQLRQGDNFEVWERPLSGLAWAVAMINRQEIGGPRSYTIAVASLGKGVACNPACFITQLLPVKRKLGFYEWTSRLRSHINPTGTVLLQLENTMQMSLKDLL
Summary of the method: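 Steps: enzyme (2 nM final), then compound across 0.7 nM to 77 uM, then 80 uM fluorogenic galactopyranoside substrate; incubate 20 min at room temperature; quench at pH 10; measure fluorescence at 365/440 nm.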

[11] = molecular target: alpha-glucosidase (Oryza sativa, rice) (UniProt Q653V4); assay: Counterscreen for Glucocerebrosidase Inhibitors: qHTS Assay for Rice alpha-Glucosidase at pH 5.0 (AID 997; active means well fitted curve in the direction sought with a large enough effect; an effect the other way counts as inactive or inconclusive;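 further: 0% = full activity with enzyme and -100% = basal without enzyme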)
Summary of the method: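 Endpoint fluorogenic assay at pH 5.0: compounds (0.7 nM to 77 uM) titrated against 4 nM rice enzyme and 400 uM 4-MU-alpha-glucoside for 20 min at room temperature; NaOH/glycine stop, read ex 365/em 440 nm, Hill-fitted AC50.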

[12] = NFAT Signaling Pathway (AID 444); conditions: Jurkat NFAT-bla M1, carbachol, beta-lactamase ratio, 5 h; at 7.69 µM (top of the series) unless noted;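 further: carbachol stimulus at about its EC50 of 1 µM final; on the % scale 0 is the no-effect control and ±100 the full control effect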
Summary of the method: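 Read-out: CCF4 FRET ratio (460 nm/530 nm) after 1 h RT dye loading, used for %activity and AC50 from titration series. Cells: Jurkat NFAT-β-lactamase/M1 line, treated with compound plus 1 uM carbachol for 5 h, 37 °C.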

[13] = molecular target: Cytochrome P450 1A2 (Homo sapiens) (UniProt P05177); assay: p450-cyp1a2 (AID 410; calls by dose curve; further: potency means the concentration at half of the fitted maximal effect;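 on activity change, negative = inhibition: -100% = full effect of reference inhibitor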)
Sequence of Cytochrome P450 1A2 (Homo sapiens) (P05177 whole entry, looked up): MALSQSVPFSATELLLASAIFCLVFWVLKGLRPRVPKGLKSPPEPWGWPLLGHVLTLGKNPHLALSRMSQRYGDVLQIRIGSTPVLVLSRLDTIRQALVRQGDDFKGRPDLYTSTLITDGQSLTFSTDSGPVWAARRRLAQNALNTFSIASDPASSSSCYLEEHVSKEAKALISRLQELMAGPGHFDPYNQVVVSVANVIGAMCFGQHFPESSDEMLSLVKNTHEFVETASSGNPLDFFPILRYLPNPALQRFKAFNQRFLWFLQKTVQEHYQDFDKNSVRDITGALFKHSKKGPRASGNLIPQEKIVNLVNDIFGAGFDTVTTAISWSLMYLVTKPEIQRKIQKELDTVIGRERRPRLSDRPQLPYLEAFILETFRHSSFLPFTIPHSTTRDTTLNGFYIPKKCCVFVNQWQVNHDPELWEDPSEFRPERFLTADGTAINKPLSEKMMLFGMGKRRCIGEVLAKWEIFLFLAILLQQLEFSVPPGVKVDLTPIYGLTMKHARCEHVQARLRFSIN
Summary of the method: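 O-Demethylation of luciferin 6' methyl ether by human CYP1A2 is monitored as luciferase luminescence. Substrate sits at Km (100uM); enzyme is 20nM. Values are scaled to 57 uM furafylline as maximal inhibition.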

[14] = Cell Viability - MRC5 (AID 434; calls by dose curve;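 further: potency means the concentration at half of the fitted maximal effect; cells exposed to compound for 40 hours at 37 °C; potency reflects cytotoxicity seen as loss of intracellular ATP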); conditions: MRC5 lung fibroblast viability, qHTS
Summary of the method: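 AC50 values come from Hill-equation fits of intracellular ATP loss, measured by CellTiter-Glo luminescence. Normal lung fibroblasts (MRC5) had 40 hr compound treatment at 37 C, normalized between DMSO and 100 uM tamoxifen.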

[15] = Cellular Toxicity (caspase-3) HepG2 (AID 654; active means well fitted curve in the direction sought with a large enough effect; an effect the other way counts as inactive or inconclusive;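 further: cells exposed to compound for 16 hours before reading; 0% = DMSO alone and 100% = caspase signal from 100 µM tamoxifen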)
Summary of the method: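 Caspase 3/7 activation in HepG2 is measured as rising luminescence after a 16 hr treatment at 37 °C. Values are scaled between DMSO basal and 100 uM tamoxifen, and AC50 is fitted with the Hill equation.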

[16] = Cellular Toxicity (caspase-3) HUV-EC-C (AID 656; active means well fitted curve in the direction sought with a large enough effect; an effect the other way counts as inactive or inconclusive;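 further: 0% = DMSO basal and 100% = 100 µM tamoxifen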)
Summary of the method: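 HUV-EC-C cells (1000/well) in complete medium, compound-treated 16 h at 37 °C; caspase-3/7 activity read by Caspase-Glo 3/7 luminescence. Normalized to DMSO (basal) and 100 uM tamoxifen (100%); AC50 from Hill-equation concentration-response fits.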

[17] = Cellular Toxicity (caspase-3) MRC-5 (AID 659; active means well fitted curve in the direction sought with a large enough effect; an effect the other way counts as inactive or inconclusive;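 further: 0% = DMSO basal and 100% = 10 µM staurosporine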)
Summary of the method: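 Luminescent Caspase-Glo 3/7 read-out (1 h, room temperature) after a 16 h, 37 °C compound exposure of MRC-5 lung fibroblasts at 1500 cells/well. Concentration-response AC50 from Hill equation; 0% DMSO, 100% 10 uM staurosporine.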

[18] = Cellular Toxicity (caspase-3) Renal Proximal Tubule (AID 667; active means well fitted curve in the direction sought with a large enough effect; an effect the other way counts as inactive or inconclusive;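 further: cells exposed to compound for 16 hours at 37 °C before detection; 0% = DMSO basal and 100% = 10 µM staurosporine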); conditions: Potency: caspase-3 activation
Summary of the method: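 Freshly isolated primary rat kidney proximal tubule cells, 1000/well, treated 16 hr at 37 °C, then Caspase-Glo 3/7 luminescence after 1 hr. Normalized to DMSO and 10 uM staurosporine; AC50 from Hill fit.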

[19] = molecular target: Peroxisome proliferator-activated receptor alpha (Homo sapiens) (UniProt Q07869); assay: qHTS assay for small molecule agonists of the peroxisome proliferator-activated receptor alpha (PPARalpha) signaling pathway (AID 651778; active means well fitted curve in the direction sought with a large enough effect; an effect the other way counts as inactive or inconclusive; further: % of control where 0% means no effect); conditions: PathHunter PPARalpha complementation, chemiluminescence, 6 h; max response: stronger effect = higher value
Sequence of Peroxisome proliferator-activated receptor alpha (Homo sapiens) (Q07869 whole entry, looked up): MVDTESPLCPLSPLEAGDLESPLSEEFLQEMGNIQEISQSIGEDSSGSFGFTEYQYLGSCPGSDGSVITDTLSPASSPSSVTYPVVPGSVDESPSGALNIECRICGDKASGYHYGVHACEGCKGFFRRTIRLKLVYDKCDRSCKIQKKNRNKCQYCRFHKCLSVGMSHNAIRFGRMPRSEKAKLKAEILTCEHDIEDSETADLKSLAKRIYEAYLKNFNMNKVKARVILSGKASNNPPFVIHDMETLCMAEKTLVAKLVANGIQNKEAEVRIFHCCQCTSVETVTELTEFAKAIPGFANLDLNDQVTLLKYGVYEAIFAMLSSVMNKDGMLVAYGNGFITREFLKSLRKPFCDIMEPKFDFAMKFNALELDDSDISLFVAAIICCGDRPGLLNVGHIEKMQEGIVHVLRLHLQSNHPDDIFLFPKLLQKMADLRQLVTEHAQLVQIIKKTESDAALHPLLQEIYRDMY
Summary of the method: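 Chemiluminescence from complemented enzyme reported PPARalpha activation in cells after 6 hr of compound treatment at 37 C. The detection reagent was incubated for 60 min at room temperature, and compounds were scored as agonists.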

[20] = qHTS assay for small molecule agonists of the antioxidant response element (ARE) signaling pathway measured by Nrf2-dependant transcriptional activity - cell viability counter screen (AID 720653; active means well fitted curve in the direction sought with a large enough effect in the repeat runs; an effect the other way counts as inactive or inconclusive; further: on the % scale 0 is the no-effect control and ±100 the full control effect); conditions: ARE-bla HepG2 viability, CellTiter-Glo ATP luminescence, 16 h; max response: stronger effect = lower value
Summary of the method: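 Cytotoxicity counter screen: intracellular ATP quantified by CellTiter-Glo luminescence in the same ARE-bla HepG2 plates, after 16 h compound exposure and a 2 h beta-lactamase substrate step.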

C[C@@H](CN1CCC(Cc2ccccc2)CC1)[C@H](O)c1ccc(O)cc1
inactive: activity change, negative = inhibition [1] 7.29% [at 38 µM] | activity, negative = inhibition [2] -25.3% [at 38 µM] | Potency [3] > 46 µM | Potency [4] > 46 µM | Potency [5] | Potency [6] | outcome [7] | outcome [8] | outcome [9] | outcome [10] | Potency [11]

COc1ccc(CCN(C)CCC[C@@](C#N)(c2cc(OC)c(OC)c(OC)c2)C(C)C)cc1OC
inactive: activity change, negative = inhibition [1] 2.08% [at 38 µM] | activity change, negative = inhibition [12] -29.4% [at 38 µM] | activity, negative = inhibition [2] -12.4% [at 38 µM] | Potency [3] > 46 µM | Potency [4] > 46 µM | outcome [7] | outcome [8] | outcome [9] | outcome [10] | Potency [11]

N=C(N)SCc1cccc2c(=O)cc(-c3ccccc3)oc12
inactive: activity change, negative = inhibition [1] 28% | Potency [3] > 46 µM | Potency [4] > 9.22 µM | Potency [5] | Potency [6]
active: Potency [13] 0.126 µM

COc1ccccc1OC[C@H](O)CN1CCN(CC(=O)Nc2c(C)cccc2C)CC1
inactive: activity change, negative = inhibition [1] -8.83% [at 38 µM] | activity change, negative = inhibition [12] 12.3% [at 38 µM] | Potency [3] > 46 µM | Potency [4] > 46 µM | Potency [5] | Potency [6] | outcome [7] | outcome [8] | outcome [9] | outcome [10] | Potency [11]

Cc1cccc(CNc2ncnc3ccc(-c4ccc(C(=O)N(C)C)cc4)cc23)c1
active: Potency [13] 15.8 µM
inactive: activity change, negative = inhibition [12] -8.36% | Potency [3] > 46 µM | Potency [4] > 46 µM | Potency [5] | Potency [6]

C/C(=N\[N+](C)(C)C)c1ccc(C)c(C)c1
inactive: activity change, negative = inhibition [1] 10% | activity change, negative = inhibition [13] -16.9% [at 2.29 µM] | activity, negative = inhibition [2] 6.61% | Potency [3] > 46 µM | Potency [4] > 9.22 µM | Potency [5] | Potency [6]

Clc1cccc(Cl)c1C(Nc1nncs1)Nc1nncs1
inactive: activity change, negative = inhibition [1] -1.25% | activity change, negative = inhibition [12] 2.41% | activity, negative = inhibition [2] -3.83% | Potency [3] > 46 µM | Potency [4] > 9.22 µM | Potency [5] | Potency [6]

O=C(Nc1ccc2c(c1)Cc1ccccc1-2)[C@@H]1[C@H](C(=O)O)[C@]2(Cl)C(Cl)=C(Cl)[C@@]1(Cl)C2(Cl)Cl
active: Potency [13] 3.16 µM
inactive: activity change, negative = inhibition [1] 9.85% | activity, negative = inhibition [2] 4.65% | Potency [3] > 46 µM | Potency [4] > 9.22 µM | Potency [5] | Potency [6]

COc1cccc2c1[C@H](CO)N1[C@H](C#N)[C@@H]3C[C@H](C(=O)O)[C@@H]([C@@H]1C2)N3C
active: activity change, negative = inhibition [12] -126%
inactive: activity change, negative = inhibition [13] -21% [at 2.29 µM] | Potency [3] > 46 µM | Potency [4] > 9.22 µM | Potency [5] | Potency [6]

CCN1CCC(O)([C@H](C(=O)O)c2ccccc2)CC1
inactive: activity change, negative = inhibition [1] -5.97% | activity change, negative = inhibition [12] 16.2% | activity, negative = inhibition [2] 16.9% | Potency [3] > 46 µM | Potency [4] > 9.22 µM | Potency [5] | Potency [6]

COc1cc(-c2ccc(N=C=O)c(OC)c2)ccc1N=C=O
inactive: Potency [14] > 92 µM | Potency [5] | Potency [15] | Potency [16] | outcome [17] | Potency [18] | max response [19] 20.1% | max response [20] 21.7% and 2.99%

CN1C[C@@H](O)[C@@H](O)[C@@H](O)[C@@H]1CO
inactive: activity change, negative = inhibition [1] 0.324% [at 38 µM] | activity change, negative = inhibition [12] 16.3% [at 38 µM] | activity, negative = inhibition [2] -5.85% [at 38 µM] | Potency [3] > 46 µM | Potency [4] > 46 µM | Potency [5] | Potency [6]

O[C@@H](c1cc([C@@]23C[C@H]4CC[C@@H]2C[C@H](C4)C3)nc2c(Cl)cc(Cl)cc12)[C@@H]1CCCCN1
inactive: activity change, negative = inhibition [1] 1.64% | activity change, negative = inhibition [13] -10.5% [at 2.29 µM] | activity, negative = inhibition [2] 0.88% | Potency [3] > 46 µM | Potency [4] > 9.22 µM | Potency [5] | Potency [6]

Cn1ccnc1C[C@@](C)(O)c1ccccc1
inactive: activity change, negative = inhibition [1] 7.99% | activity change, negative = inhibition [12] 2.18% | activity, negative = inhibition [2] 8.21% | Potency [3] > 46 µM | Potency [4] > 9.22 µM | Potency [5] | Potency [6]

CCCC(c1cc(C(C)(C)C)c(O)cc1C)c1cc(C(C)(C)C)c(O)cc1C
inactive: activity change, negative = inhibition [1] 28.1% | activity change, negative = inhibition [13] -12.3% [at 2.29 µM] | activity, negative = inhibition [2] 4.1% | Potency [3] > 46 µM | Potency [4] > 9.22 µM | Potency [5] | Potency [6]

CCCCC/C=C\C[C@H](O)/C=C\c1cccc(C[C@H](O)CCCCO)n1
inactive: activity change, negative = inhibition [1] -11.3% [at 38 µM] | activity change, negative = inhibition [12] -9.64% [at 38 µM] | activity, negative = inhibition [2] 54.3% [at 38 µM] | Potency [3] > 46 µM | Potency [4] > 46 µM | Potency [5] | Potency [6] | outcome [7] | outcome [8] | outcome [9] | outcome [10] | Potency [11]
